# According to PubChem BioAssay (NCI):
# “And” between values parts separate entries of the source, which are not always exact repeats. Identical values can stand only once. This is part of a sample that, as a whole, favours compounds with a hit. Of some 83,000 tested, about 20% had one in any assay.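 Interpretation: 100, growth as untreated; towards 0, rising growth inhibition; 0, no net growth; 0 to -100, cell death. Compounds scoring below 10 were considered active.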 Values without a mark were called inactive. The source made the active and inactive calls. Where a SMILES comes first, the peptide text is derived from it. [ ]: non-standard residue; d: D form. ξ: configuration not given here. ξV = CC(C)C(N)C(=O)O
# System: HS 578T breast
# Test: NCI-60 one-dose screen, 48 h (100 = growth as untreated, 0 = no growth, -100 = all killed)
# Details: 0.0025 µM
# Protocol: Growth inhibition of the HS 578T human tumor cell line is measured as a screen for anti-cancer activity. Cells are grown in 96 well plates and exposed to the test compound for 48 hours. Compounds are tested at a single concentration, which is 10^-5 M for most compounds. The reported endpoint is percent growth (GI% or GIPRCNT), where numbers from 0 - 100% represent growth inhibition, and numbers from -100% - 0 represent cell death. For example, a value of 40 represents 60% growth inhibition. A value of 0 means no net growth occurred over the course of the experiment. A value of -40 indicates 40% of cells at the beginning of the experiment died by the end of the experiment. A value of -100 means all cells are dead at the end of the experiment.
# NCI-60 Human Tumor Cell Lines Screen was performed using the standard one-dose NCI protocol, which is described in more detail at https://dtp.cancer.gov/discovery_development/nci-60/default.htm.
# Compounds with GIPRCNT values below 10 were considered active. Activity score was based on GIPRCNT using the following formula: […]
# Score is 0 for GIPRCNT values of 100 or above, 50 for GIPRCNT values of 0, and 100 for GIPRCNT values of -100.
row,SMILES,growth
1,COc1cccc2c1C(=O)c1c(O)c3c(c(O)c1C2=O)C[C@@](O)(C(=O)CO)C[C@@H]3OC1CC(N)C(O)C(C)O1 (stereo not given in full),97.9%

# Same assay, conditions: 1 µM
row,SMILES,growth
1,COc1cccc2c1C(=O)c1c(O)c3c(c(O)c1C2=O)C[C@@](O)(C(=O)CO)C[C@@H]3OC1CC(N)C(O)C(C)O1 (stereo not given in full),70.8%

# Same assay, conditions: 2.5 µM
row,SMILES,growth
1,COc1cccc2c1C(=O)c1c(O)c3c(c(O)c1C2=O)C[C@@](O)(C(=O)CO)C[C@@H]3OC1CC(N)C(O)C(C)O1 (stereo not given in full),50%

# Same assay, conditions: 10 µM
row,SMILES,growth
1,NC(=O)SCC(=O)NNc1ccccc1,100%
2,O=C1NC(=O)c2cc([N+](=O)[O-])ccc21,127%
3,COC(=O)C1C(O)C(C)C(O)C(C)C=C(C)C2=C3C(=C(C)C(=O)c4c(O)c(c(C)c(OC(C)=O)c43)NC(=O)C(C)=C/C=C\C(C)C(O)C(C)C1O)OCO2 (stereo not given),116%
4,COc1cccc2c1C(=O)c1c(O)c3c(c(O)c1C2=O)C[C@@](O)(C(=O)CO)C[C@@H]3OC1CC(N)C(O)C(C)O1 (stereo not given in full),-68.2% (active)
5,Nc1ccc2cc3ccc(N)cc3nc2c1,123% and 23.6%
6,Oc1ccc(N=Nc2ccccn2)c(O)c1,65.1%
7,Cc1cc(O)c(C(C)C)cc1Cl,99.5%
8,Clc1cc(Cl)c(Cl)nn1,101%
9,O=C(Nc1ccc(C(=O)O)c(O)c1)c1ccccc1,130% and 119%
10,O=C1C=C(O)c2ccccc2C1=O.[Ag],96.7%
11,COc1c(O)cc2oc3cc(O)c(CC=C(C)C)c(O)c3c(=O)c2c1CC=C(C)C,73.3%
12,O=c1ccn(C2CC(O)C(COC(c3ccccc3)(c3ccccc3)c3ccccc3)O2)c(=O)[nH]1 (stereo not given),89.3%
13,CN1CCN(CCCN2c3ccccc3Sc3ccc(C(F)(F)F)cc32)CC1,60.4%
14,COC(=O)C1=COC(C)C2C[n+]3ccc4c([nH]c5ccccc54)c3CC12 (stereo not given),111% and 79.6%
15,CCO/C=C1\SC(=S)N(c2cccc(O)c2)C1=O,108%
16,CCCCCCCCCCCCSC(=NC)NC,81.4% and 93.2%
17,OCC(O)C(O)C(O)C(/C=N/Nc1ccccc1)=N/Nc1ccccc1 (stereo not given),79.7%
18,Nc1nc(=S)c2ncn(C3OC(CO)C(O)C3O)c2[nH]1 (stereo not given),163% and 50.6%

row,SMILES,growth
1,CC(=O)OCC(OC(C)=O)C(OC(C)=O)C(OC(C)=O)C(OC(C)=O)C(/C=N/Nc1ccccc1)=N/Nc1ccccc1 (stereo not given),73%
2,N=S(c1ccccc1[N+](=O)[O-])c1ccccc1[N+](=O)[O-],96.7%
3,NNc1ccc2ccccc2c1,96.1% and 98.9%
4,Cc1cc(NS(=O)(=O)c2ccc(N=Nc3cc(N=Nc4ccc(S(=O)(=O)Nc5cc(C)nc(C)n5)cc4)c4c(NC(=O)C(Cl)Cl)cccc4c3OC(=O)C(Cl)Cl)cc2)nc(C)n1 (tested in a mixture with another compound),111% and 128%
5,OC(CN1CCCC2CCCCC21)c1cc2ccccc2c2ccccc12 (stereo not given),26.1%
6,CSC1SCC2C(=O)N(C)C(C(C)C)C(=O)OCC(NC(=O)c3cnc4ccccc4n3)C(=O)NC(C)C(=O)N(C)C1C(=O)N(C)C(C(C)C)C(=O)OCC(NC(=O)c1cnc3ccccc3n1)C(=O)NC(C)C(=O)N2C (stereo not given),-60.8% (active)
7,O=[N+]([O-])C1=C(c2ccccc2)SC=C(c2ccccc2)S1,85.7%
8,NC1=C(Cl)C(=O)c2ccccc2C1=O,14.5%
9,CCCCCC(C)c1ccc(O)c(C)c1 (stereo not given),105%
10,CC(C)(C)CC(C)(C)c1ccc(OCCO)cc1,94.6%
11,Nc1c2ccccc2nc2ccccc12,44.9% and 27.5% and 82.2%
12,Cc1nc(N=C(N)N)nc2ccc3ccccc3c12,3.6% (active)
13,CCCCCCCCCCCC[N+](C)(C)Cc1ccccc1,43.2%
14,CC(C)C(NC(=O)CN)C(=O)O (stereo not given) (H-Gly-[ξV]-OH),111% and 91.9%
15,COc1cccc2c1C(=O)c1c(O)c3c(c(O)c1C2=O)C[C@@](O)(C(C)=O)C[C@@H]3OC1CC(N)C(O)C(C)O1 (stereo not given in full),-69% (active)
16,O=C(C(=Cc1ccccc1)C(=O)c1ccccc1)c1ccccc1,65.2% and 94.3%
17,CN(C)C(=S)SC(=S)N(C)C,106% and 102%
18,O=C1C=CC(=CC=C2C=CN(CCCCCCCCCCCO)C=C2)C=C1,35.6%

# Same assay, conditions: 100 µM
row,SMILES,growth
1,O=c1ccn(C2CC(O)C(COC(c3ccccc3)(c3ccccc3)c3ccccc3)O2)c(=O)[nH]1 (stereo not given),55.7%
